LmPK inh = qHTS Assay for Inhibitors of Leishmania Mexicana Pyruvate Kinase (LmPK); Q27686; 290,000 compounds, 0.37% hits; Potency, µM (doses to about 57.5 µM), inactives show at the highest dose activity change, negative = inhibition, actives largely listed as inhibitors; AID 1721, 2009; purified LmPK, Kinase-Glo ATP luminescence, 1 h
Target sequence (Q27686 whole entry, looked up): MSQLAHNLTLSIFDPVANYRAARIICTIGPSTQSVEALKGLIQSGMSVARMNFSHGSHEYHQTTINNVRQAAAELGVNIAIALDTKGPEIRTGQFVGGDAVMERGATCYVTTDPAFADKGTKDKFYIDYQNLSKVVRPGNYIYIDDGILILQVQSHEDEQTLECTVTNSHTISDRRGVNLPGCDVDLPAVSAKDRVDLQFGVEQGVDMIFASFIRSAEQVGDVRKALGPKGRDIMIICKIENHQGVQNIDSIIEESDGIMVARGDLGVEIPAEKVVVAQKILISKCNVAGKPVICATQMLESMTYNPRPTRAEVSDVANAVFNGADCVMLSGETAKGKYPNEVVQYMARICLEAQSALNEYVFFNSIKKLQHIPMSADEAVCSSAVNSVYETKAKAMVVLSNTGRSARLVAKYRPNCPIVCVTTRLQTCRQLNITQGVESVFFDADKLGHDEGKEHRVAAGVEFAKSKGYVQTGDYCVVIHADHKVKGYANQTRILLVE
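Kinase-Glo luminescence read after 1 h RT reaction of 0.1 nM LmPK with 0.5 mM PEP and 0.1 mM ADP. Activity scaled between uninhibited and enzyme-free controls.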
FBPA Giardia inh = qHTS Assay for Inhibitors of Fructose-1,6-bisphosphate Aldolase from Giardia Lamblia | A8B2U2 | purified Giardia FBPA | Potency, µM (titrated, usually from 59.6 µM), without a hit: at the top dose activity, negative = inhibition, actives largely listed as inhibitors | 290,000 compounds, 0.71% hits | AID 2451, 2010; further: nearly all actives have a fitted effect of over 55% in size
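40 nM FBPA preincubated 10 min at RT with compound (up to 57.5 uM final), then substrate plus GAPDH/TPI/NAD/arsenate coupling and diaphorase/resazurin added. Fluorescence read after 20 min at RT, 525/598 nm.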
Sm TGR inh = qHTS Assay for the Inhibitors of Schistosoma Mansoni Peroxiredoxins; 360,000 compounds, 3% hits; Schistosoma mansoni thioredoxin glutathione reductase (TGR), Q962Y6; purified TGR, DTNB reduction, TNB absorbance 405 nm; Potency, µM (top dose mostly 114 µM), for inactives: at the highest dose activity change, negative = inhibition, actives largely listed as inhibitors; further: nearly all actives have a fitted effect of over 60% in size
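TGR 20 nM + NADPH 100 uM (dispensed conc.), cpd preinc 15 min RT; start with NADPH (500 uM addition) then DTNB (15 mM addition). Kinetic TNB absorbance, 405 nm filter. Four-parameter Hill fit across titration.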
TbPYK inhibitor = qHTS of Trypanosoma Brucei Inhibitors; Potency, µM (series often up to 76.8 µM), for the others: top-dose activity, negative = inhibition, actives largely listed as inhibitors; pyruvate kinase (Trypanosoma brucei), Q57TT1; 410,000 compounds, 0.12% hits; TbPYK enzyme, Kinase-Glo Plus ATP luminescence, 45 min; AID 624173, 2012; further: nearly all actives have a fitted effect of over 50% in size
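T. brucei PYK with substrate was exposed to pin-transferred compounds across a concentration series, then started with 130 uM ADP (final). After 45 min at room temperature, Kinase-Glo Plus luminescence was read, normalized and curve-fitted.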
RE007 growth inh = qHTS Assay for Inhibitors of the HIV-1 protein Vpr; S. pombe RE007 Vpr strain, BacTiter-Glo ATP luminescence, 24 h; Potency, µM (top dose mostly 92.2 µM), for the others: at the highest dose activity change, negative = less growth, most hits filed as inhibitors; 360,000 compounds, 0.21% hits; AID 651644, 2012; active means well fitted falling curve with a large enough effect; inconclusive means small, poorly fitted or top-dose-only effect; inactive means no such curve, though single readings can be large or run the other way; further: nearly all actives have a fitted effect of over 50% in size
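Fission yeast RE007 carrying one integrated HIV-1 vpr copy, seeded at OD 0.01 in PMG+AL medium with 23 nL pinned compound. Grown 24 h at 30 degrees; viability read by BacTiter-Glo luminescence after 5 min.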
Starred values were filed as active, the others as inactive; ? = inconclusive; nt = not tested or not shown; [ ] = another dose, or the depositor's remark. In the library only some 3.3% were active in any assay of this set; here they are far more common. Unless noted, the call rests on the fitted dose curve; in most records, active means well fitted curve in the direction sought with a large enough effect; inconclusive means small, poorly fitted or top-dose-only effect, or another doubt; inactive means no such curve, though single readings can be large; an effect the other way counts as inactive or inconclusive. On the % scale 0 is the no-effect control and ±100 the full control effect; potency means the concentration at half of the fitted maximal effect.

SMILES | LmPK inh | FBPA Giardia inh | Sm TGR inh | TbPYK inhibitor | RE007 growth inh
Cc1[nH]c2ccccc2c1C(c1ccncc1)N1CCC(C)CC1 (configuration not stated) | -6% | 6% | 2.5µM* | -8% | -3%
Cc1cc(/C=C2\C(=O)NC(=S)N(C)C2=O)c(C)n1C1CCCCC1 | 5% | -10% | -22% | -17% | -2%
COc1ccc(S(=O)(=O)N2CCN(Cc3ccccc3)CC2)c(C)c1 | -1% | 8% | -16% | 0% | -4%
Cc1noc(/C=C/c2ccco2)c1S(=O)(=O)N1CCC(C(=O)N2c3ccccc3CC2C)CC1 (configuration not stated) | -2% | -6% | 40µM* | -2% | -24%
O=C(O)c1cc(-c2ccco2)nc2cc3ccccc3cc12 | 12% | ? | 2.2µM* | -24% | 2%
COc1cc(/C=N/Nc2nncn2/N=C/c2ccc(O)c(OC)c2)ccc1O | 14µM* | ? | -9% | ? | -20%
Cc1ccc(NC(=O)c2cc(-c3ccc(C)o3)nc3ccccc23)cc1 | 0% | -4% | 25µM* | ? | 25µM*
Cc1ccc2oc(-c3cccc(NC(=S)NC(=O)/C=C/c4ccco4)c3)nc2c1 | 1% | -1% | -26% | -9% | 2%
O=C1C2=C(CCCC2)C(=O)N1c1cccc(OCCBr)c1 | 1% | 1% | 45µM* | 6% | ?
Cc1nc2sccn2c(=O)c1CCN1CCC(=C(c2ccc(F)cc2)c2ccc(F)cc2)CC1 | 5% | -3% | -3% | 0% | -17%[18.4 µM]
CC(=O)CCc1oc2ccc(C)cc2c1-c1ccc(C)o1 | -4% | -1% | 25µM* | -11% | -23%
COCCN1CCn2c(nc3cc(NC(=O)NC4CCCCC4)ccc32)C1 | 8% | ? | 8.9µM* | -8% | 1%
N#C/C(=C/c1ccc(F)cc1)S(=O)(=O)c1ccccc1 | -1% | ? | -4% | -2% | 2%
CC(C)OCc1cc(CN2CCN(c3ccccc3)CC2)c(O)c2ncccc12 | nt | nt | ? | 0% | nt
COc1cccc(OCc2cc(C3Nc4ccccc4C(=O)N3Cc3ccco3)ccc2OC)c1 (configuration not stated) | 0% | -9% | 18µM* | -1% | 2%
Cc1ccc(C(=O)NC(=S)Nc2cccnc2Cl)cc1 | -2% | ? | 16µM* | 0% | -12%
Cc1nc2c(O)cccc2cc1CO | 6% | 20µM* | 6% | -1% | 3%
O=[N+]([O-])c1ccc(Cl)c(S(=O)(=O)/N=C(/Nc2cccnc2)c2ccccc2)c1 | nt | nt | nt | 0% | 1%
CCOC(=O)C(C)Sc1nc2c(cnn2-c2ccc(F)cc2)c(=O)[nH]1 (configuration not stated) | 7% | -19% | 1% | 3% | -10%
COc1cccc(S(=O)(=O)Nc2cccc(C(=O)N3CCOCC3)c2)c1 | 0% | 4% | 0% | 0% | -15%
CC(C)NC(=O)CCCN1C(=O)c2ccccc2Sc2ncccc21 | 1% | 4% | 79µM* | -9% | 1%
CCN(CC(=O)Nc1c(F)cccc1F)C(=O)CCC(=O)c1ccc(C)cc1 | nt | nt | -4% | 4% | 1%
CN(C)/C=N/c1nc2nccc(-c3cccnc3)n2n1 | -5% | 2% | 59% | -9% | 6%
COc1ccc(Cl)cc1C(=O)OCC(=O)NC1CCCC(C)C1C (configuration not stated) | nt | nt | 0% | -1% | 5%
CCCCN1C(=O)c2ccc(C(=O)OCC(=O)NCCc3ccc(S(N)(=O)=O)cc3)cc2C1=O | nt | nt | nt | -2% | -2%
On1c2c(c3c4nonc4ccc31)CCCC2 | -5% | 5.6µM* | ? | nt | nt
COc1ccc(C(c2nnnn2C(C)(C)C)N2CCN(c3nc4ccccc4s3)CC2)cc1OC (configuration not stated) | -1% | 1% | 1% | 4% | 3%
CCOC(=O)c1c(SCC(=O)Nc2nc3ccccc3s2)nc(=O)[nH]c1C | nt | nt | -27% | -2% | nt
O=C1C=C(O)c2cccc3cccc1c23 | 0% | -7% | 5% | -2% | 11%
